High-throughput results deposited in PubChem BioAssay by National Center for Advancing Translational Sciences (NCATS).
AMA1 RON2 block: inhibitors of Plasmodium falciparum AMA1-RON2 interaction; Potency, µM (doses to about 58.2 µM), inactives show at the highest dose activity change, negative = inhibition, most hits filed as inhibitors; AID 720542; AlphaScreen AMA1-biotinylated RON2 peptide binding; 0.2% of 360,000 active;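 also: potency is read from the fitted curve at half-maximal effect; 0% = vehicle wells and -100% = peptide control; nearly all actives have a fitted effect of over 45% in size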
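AMA1 (3D7) with his tag at 25 nM final met compounds first, then biotinylated RON2 peptide at 25 nM; detection used donor plus acceptor beads, 10 µg/mL apiece, read by AlphaScreen after 30 min at room temperature.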
Pf growth 48h: inhibits P. falciparum growth in the first generation, 48 h; 5.9% of 310,000 active; P. falciparum luciferase growth in erythrocytes, 48 h; Potency, µM (titrated, usually from 28.7 µM), inactives show at the top dose activity change, negative = inhibition, actives largely listed as inhibitors; also: potency is read from the fitted curve at half-maximal effect; % is scaled to controls: 0 for no effect and ±100 for the full control effect
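Firefly luciferase activity from engineered P. falciparum reports growth; inhibitors lower the luminescent signal. Cultures contained 2% hematocrit erythrocytes at 0.1% final parasitemia.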
HCV inh: inhibitors of hepatitis C virus infection. 3.4% of 340,000 active. Potency, µM (top dose mostly 41.8 µM), inactives show at the highest dose activity change, negative = inhibition, usual class: inhibitors. AID 651820. Huh7.5.1 HCVcc-Cre infection, luciferase reporter, 44 h; also: potency is read from the fitted curve at half-maximal effect; % is scaled to controls: 0 for no effect and ±100 for the full control effect
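Whole-lifecycle infectious HCVcc-Cre system; cells 1,000/well, compound then virus (~0.5 moi) added 4 h after plating, 44 h culture. Luciferase read 15 sec following 15 min substrate incubation, room temp.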
Pf growth 96h: inhibits malaria parasite growth, 96 h; AID 504834; P. falciparum luciferase reporter growth, 96 h; 6.9% of 320,000 active; Potency, µM (top dose mostly 28.7 µM), without a hit: at the top dose activity change, negative = inhibition, actives largely listed as inhibitors; also: potency is read from the fitted curve at half-maximal effect; % is scaled to controls: 0 for no effect and ±100 for the full control effect
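Erythrocytes infected with luciferase-expressing P. falciparum were dispensed at 2% hematocrit and 0.05% parasitemia (final), then incubated with compounds 96 hours at 37 C in 5% CO2. Luminescence after detection reagent addition reported growth.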
Shiga toxin inh: inhibitors of Shiga toxin in Vero cells | Vero cells, Shiga toxin protein synthesis inhibition reporter | inhibition, % at 38.7 µM | 9.2% of 290,000 active | AID 2315; in the data active = inhibition mostly above about 28%, no sharp cut-off; inactive = mostly below about 43%; also: 0% is about no effect
CHX counter: counter-screen hit for Shiga toxin inhibitors, cycloheximide; max response, %; AID 2314; cell reporter, cycloheximide protein synthesis inhibition counterscreen; 12% of 300,000 active; in the data active = max response mostly above about 13%, no sharp cut-off; inactive = mostly below about 14%; also: read at 38.3 µM for the half of the compounds with a filed dose; 0% is about no effect
Numbers without * were called inactive; i = inactive; ? = inconclusive; . = no result given; ! = not confirmed by another sample; [ ] = remark or other dose. Sampled rows, rich in hits. Any-hit rate of the full collection: about 21%. Unless noted, calls follow the shape of the dose curve; as a rule, active = well fitted curve in the direction sought with a large enough effect; inconclusive = small, poorly fitted or top-dose-only effect, or another doubt; inactive = no such curve, though single readings can be large; an effect the other way counts as inactive or inconclusive.

SMILES | AMA1 RON2 block | Pf growth 48h | HCV inh | Pf growth 96h | Shiga toxin inh | CHX counter
COc1ccc([C@@H]2C[C@H]3[C@@H](CN2S(=O)(=O)c2ccccc2)C(=O)C[C@@H](c2ccc(C)cc2)N3S(=O)(=O)c2ccc(C)cc2)cc1 | 0.8% | . | . | . | . | .
Cc1nc(C(=O)Nc2ccccc2)sc1C(=O)Nc1ccccc1 | 16.8% | 97.8% | ? | 100.8% | 78.6* | 40.1*
O=C(COC(=O)c1cnccn1)Nc1cc(S(=O)(=O)N2CCOCC2)ccc1Cl | 15.3% | . | 10.9% | . | . | .
O=C(NCCOc1ccccc1)c1cc2ccccc2o1 | -12.2% | 170.1% | 7.1% | . | 116.9* | 44.7*
N#CCC(=O)c1ccccc1Oc1ccc(Cl)cc1 | 18.3% | 35.5% | 10.5% | 70.7% | -8.1 | -1.9
COc1cc(/C=N/NC(=O)c2ccc(COc3cc(C)ccc3C(C)C)cc2)cc(OC)c1O | 19.9%[2.32 µM] | ? | ? | ? | 19.6* | 33.5*
COc1ccc(-c2ccc(NC(=O)c3ccc(Br)o3)cc2)nn1 | -11.7% | 81.7% | 6.5% | 98.8% | . | .
CCS(=O)(=O)c1ccc(C(=O)Nc2ccccc2OC)c(Cl)c1Cl | -1.5% | 0.6% | 10.0% | -14.4% | 2.9 | -7.1
NC(=S)Nc1cnc2ccccc2c1 | 3.5% | 56.9% | -7.5% | 48.3% | 55.5* | 26.9*
Cn1cc(/C=N\NC(=O)c2cccs2)c2ccccc21 | 8.0% | 110.9% | 3.9% | 5.86µM* | 62.7* | 48.5*
CCOC(=O)C1CCN(CC(=O)Nc2cc(S(=O)(=O)N3CCCCC3)ccc2Cl)CC1 | -13.9% | 11.7µM* | ? | ? | . | .
Cc1nc(CCNS(=O)(=O)c2cccs2)cs1 | -0.6% | 9.7% | ? | ? | -3.6 | 5.0
Cc1ccc(SCC(=O)Nc2ccccc2C(=O)O)cc1 | 10.4% | 59.2% | 0.9% | . | 116.6* | 28.8*
CC[C@@H]1Cc2[nH][nH]c(=O)c2[C@H](c2ccc(Cl)cc2)O1 | 69.9% | . | . | . | . | .
C=CCN1CCc2nc(N)sc2CC1 | 6.7% | -13.4% | -17.8%[8.37 µM] | 6.75µM*! | -5.4 | -9.4
Cc1cc(OC(C)C(=O)NCCc2c[nH]c3ccccc23)c2c(C)cc(=O)oc2c1 (stereo unspecified) | -13.5% | 1.47µM* | -24.1% | 1.65µM* | -2.2 | -1.7
Cc1[nH]c2ccccc2c1Cc1nnc(SCCC#N)o1 | -8.0% | -22.9% | ? | -8.6% | 15.1 | 0.6
O=C(O)c1ccccc1-c1ccccc1C(=O)Nc1ccc(-c2nc3cc(Cl)ccc3o2)cc1 | 7.9% | ? | -3.2% | ? | 62.4* | 26.4*
COc1ccc(C)cc1NC(=O)CSc1nnc(-c2ccc(Br)cc2)o1 | 1.2% | 31.2% | -11.1% | -25.1% | -8.6 | 1.3
CC(=O)c1ccc(NC(=O)C(C)Sc2ccccn2)cc1 (stereo unspecified) | -0.3% | 68.6% | -2.5% | ? | 77.5* | 34.4*
O=C(O)c1ccc(/C=N/NC(=O)c2ccc(F)cc2)cc1 | -5.3% | 30.4% | 13.2% | -17.9% | 7.4 | 15.9
CC(=O)NC12CC3CC(C1)CC(C(=O)N1CCN(S(=O)(=O)c4ccc(C(C)C)cc4)CC1)(C3)C2 | 8.5% | 0.4% | -1.1% | 11.7µM* | . | .
CCN(CC)CCNC(=S)Nc1ccc2nc(N3CCOCC3)cc(C)c2c1 | 3.7% | 20.4%[0.00184 µM] | ? | -15.1% | -7.0 | -2.0
Cc1ccccc1-n1c(Cn2c(=O)sc3ccccc32)nnc1SCC(N)=O | 0.0% | 11.6% | 2.6% | 25.8% | 1.0 | -3.4
CC1CC(C)CN(C(CCc2ccccc2)C(=O)NC2CCCCC2)C1 (stereo unspecified) | 5.8% | . | . | . | . | .
SMILES | AMA1 RON2 block | Pf growth 48h | HCV inh | Pf growth 96h | Shiga toxin inh | CHX counter
N=Cc1c(O)n(-c2ccc(C34CC5CC(CC(C5)C3)C4)cc2)c(=O)[nH]c1=O | 9.3% | 34.5% | -2.1% | 43.9% | 27.0* | 47.9*
CC(C)Oc1ccc(/C=N/NC(N)=S)cc1 | 38.8% | 84.8% | -3.4% | -15.9% | 66.5* | 60.9*
COc1ccc(CN(C)C(=O)c2cc(S(=O)(=O)Nc3ccccc3F)ccc2C)c(OC)c1 | -12.6% | 7.6% | -4.7% | ? | 1.6 | 5.3
Cc1ccc(S(=O)(=O)N/N=C\c2ccc3c(c2)OCO3)cc1C | -7.3% | 23.5% | 4.7% | 34.8% | -14.8 | 5.2
CCCCOc1ccc(C(=O)OCC(=O)NC2CCCC2)cc1 | 8.0% | 1.7% | 9.7% | 23.6% | -10.6 | -5.0
c1ccc(COc2ccc(-c3cc4nc(NCCN5CCOCC5)ccn4n3)cc2)cc1 | -8.8% | . | . | . | . | .
Cc1ccc(OCC(O)CN2CCOCC2)c(C)c1 (stereo unspecified) | -2.9% | 18.1% | 2.7% | ? | . | 30.9*
COc1cc(OC)cc(C(=O)NNC(=O)C2CCCC2)c1 | 19.7% | 14.0% | -2.4% | 47.1% | -8.3 | 2.6
COc1cccc(CNC(=O)c2ccc(C(=O)NCc3cccc(OC)c3)cc2)c1 | -13.2% | 8.2% | -8.1% | 1.7% | -29.7 | -2.0
COc1ccc(CCc2nnc(CCC(=O)N(C)Cc3ccncc3C)o2)cc1 | 0.4% | 26.6% | -11.0% | ? | 70.0* | 22.2*
COc1ccc2c(CC(=O)N3CCc4ccccc43)coc2c1 | -12.5% | 154.0% | -23.2% | . | 65.6* | 42.1*
CN(C)c1ccc(/C=C/C=C2/C(=O)NC(=O)N(c3ccccc3)C2=O)cc1 | ? | 27.5% | ? | -11.6% | 11.9 | -2.0
O=C(NCC(c1ccco1)N1CCCCC1)c1cccc(S(=O)(=O)Nc2ccc(F)cc2)c1 (stereo unspecified) | 12.8% | 10.4µM* | ? | ? | . | .
COc1ccc(C(=O)Nc2ccc(NC(=O)c3cccs3)c(OC)c2)cc1Cl | -4.0% | ? | ? | -9.3% | -8.9 | -2.4
O=c1c(-c2ccc(Br)cc2)coc2c(CN3CCOCC3)c(O)ccc12 | -3.6% | 2.62µM* | ? | ? | 35.2* | 22.4*
Nc1nc2ccccc2nc1N | 9.8% | 31.8% | 5.6% | 32.5% | 27.7* | 13.9*
CCCCn1nnnc1NCc1ccc(OC)c(OC)c1OC | 0.0% | 33.3% | 15.7% | -5.6% | -13.7 | -3.9
CN1CCN(S(=O)(=O)c2ccc(NC(=S)NC(=O)c3ccc(Cl)cc3)cc2)CC1 | 41.3% | 4.65µM* | ? | 2.33µM* | 52.4 | 23.2*
COc1cc(CN2CCNC(=O)C2CC(=O)N(Cc2nccn2C)C(C)C)cc(OC)c1 (stereo unspecified) | 25.2% | 35.6% | 8.8% | 10.9% | 29.9 | 0.9
